Source: PubChem BioAssay
Sampled rows, rich in hits. Any-hit rate of the full collection: about 2.4%.
D2 PAM-1 = Beta-Arrestin HTS for Positive Allosteric Modulators of the Human D2 Dopamine Receptor: Potentiators. D(2) dopamine receptor (Homo sapiens), P14416. DiscoveRx D2 beta-arrestin cells, luminescence, 90 min; 100% = 57 uM dopamine signal. potentiation, % (concentration not given with the values). actives 0.23% (n = 360,000). AID 624464, 2012; in the data active means potentiation above about 50%; inconclusive means mostly about 30% to 49%
Target sequence (P14416 whole entry, looked up): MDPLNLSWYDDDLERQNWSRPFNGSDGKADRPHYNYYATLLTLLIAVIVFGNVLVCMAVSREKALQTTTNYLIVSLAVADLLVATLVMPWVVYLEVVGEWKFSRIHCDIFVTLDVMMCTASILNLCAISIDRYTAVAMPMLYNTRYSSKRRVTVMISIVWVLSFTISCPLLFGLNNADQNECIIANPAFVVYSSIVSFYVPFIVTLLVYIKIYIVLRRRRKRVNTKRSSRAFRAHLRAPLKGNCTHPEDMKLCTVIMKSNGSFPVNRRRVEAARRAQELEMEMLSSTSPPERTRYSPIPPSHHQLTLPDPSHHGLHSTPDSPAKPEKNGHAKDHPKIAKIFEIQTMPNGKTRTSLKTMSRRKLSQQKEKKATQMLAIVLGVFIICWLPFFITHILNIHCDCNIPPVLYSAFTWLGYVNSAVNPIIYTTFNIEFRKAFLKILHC
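PathHunter D2 cells, attached overnight at 37 deg C, received compound in DMSO plus dopamine at EC20 (50 nM final) for 90 min at 37 deg C. Beta-arrestin recruitment was read as luminescence after 1 h with detection reagent at ambient temperature.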
D2 ag-1 = HTS Assay for Allosteric Agonists of the Human D2 Dopamine Receptor: Primary Screen for Agonists; HEK293 T-REx D2 cells, calcium flux agonist mode; activation, % at 2 µM; actives 0.53% (n = 340,000); AID 485358, 2010;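 active means activation over 3 SD above normal in the single-dose calcium agonist read, cut at about 30% in these data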
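Agonism is scored from calcium flux in a force-coupled, inducible HEK293 cell line expressing D2, read kinetically for 180 s after compound addition against dopamine controls.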
D2 antag = HTS Assay for Allosteric Antagonists of the Human D2 Dopamine Receptor: Primary Screen for Antagonists; D(2) dopamine receptor (Homo sapiens), P14416; HEK293 TREx D2 cells, calcium flux, dopamine EC80; inhibition, % at 10 µM; actives 2% (n = 340,000); in the data active means inhibition above about 30%; inactive means below that, where a call was filed
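Measurement of antagonist activity uses fluorescent calcium dye in inducible HEK293 T-REx D2 cells: 10 s baseline, compound addition with 180 s read, EC80 dopamine addition with a further 180 s read.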
D2 PAM-2 = HTS Assay for Positive Allosteric Modulators of the Human D2 Dopamine Receptor: Primary Screen for Potentiators; actives 0.34% (n = 340,000); HEK293 T-REx D2, calcium flux, EC20 dopamine potentiation; potentiation, % at 10 µM;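 active means potentiation over 3 SD above the plate norm, cut at about 30% in these data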
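Potentiation of an EC20 dopamine calcium response is measured in a force-coupled, tetracycline-inducible Hek293 Trex D2 line. Compound-only kinetic reads over 180 s flag agonists before dopamine addition.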
D2 ag-2 = Beta-Arrestin HTS for Positive Allosteric Modulators of the Human D2 Dopamine Receptor: Agonists; DiscoveRx PathHunter D2 beta-arrestin, luminescence, 90 min; 100% = 57 uM dopamine signal; actives 0.084% (n = 360,000); D(2) dopamine receptor (Homo sapiens), P14416; activation, % (concentration not given with the values); AID 624465, 2012; in the data active means activation above about 40%; inconclusive means between about 15% and that limit
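Agonist mode: compounds alone added to overnight-plated D2 PathHunter cells for 90 min at 37 C, with 57 uM final dopamine (EC100) defining full response. Beta-arrestin recruitment detected by chemiluminescent reagent, read after 1 h at ambient temperature.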
D3 arrestin ag = qHTS of D3 Dopamine Receptor Agonist: D3 Dopamine Receptor B-arrestin Agonist Confirmatory Assay; shares compounds with D2 ag-1; DiscoveRx D3 beta-arrestin cells, luminescence, 90 min; AID 720506, 2013; actives 4% (n = 2,300); Potency, µM (titrated, usually from 76.9 µM), usual class: activators; further: nearly all actives have a fitted effect of over 70% in size
D2 ag-3 = qHTS of D3 Dopamine Receptor Agonist: D2 Dopamine Receptor B-arrestin Agonist Counterscreen; shares compounds with D2 ag-1; DiscoveRx PathHunter D2 beta-arrestin, luminescence, 90 min; response scale: percent relative to full dopamine signal; Potency, µM (highest dose often 76.9 µM), hits mostly activators; actives 5.9% (n = 2,300); AID 720507, 2013; further: nearly all actives have a fitted effect of over 70% in size
Each line names hits and unclear results; the compound was inactive in the other large screens (follow-up assays come after a bar, where shown); ! = not active in a repeat. Unless noted, the call rests on the fitted dose curve; in most records, active means well fitted activation curve with a large enough effect; inconclusive means small, poorly fitted or top-dose-only effect; inactive means flat fitted curve, though single readings scatter.

CC(CSc1nnnn1-c1ccccc1)Cn1c(N2CCCC2)nc2c1c(=O)[nH]c(=O)n2C (centres undefined)	none
Cc1ccc(Nc2nc3ccccc3s2)cc1	none
COC(=O)c1[nH]c2ccccc2c1NC(=O)CN1CCN(C(=O)c2ccco2)CC1	D2 ag-1 58, D2 ag-2 inconclusive | D3 arrestin ag inconclusive | D2 ag-3 inactive
N#C/C(=C/c1cn(Cc2ccc(F)cc2)c2ccccc12)C(=O)Nc1cccc(Cl)c1	none (no result: D2 PAM-1, D2 antag, D2 ag-2)
Cc1ccc(OCC(=O)Nc2ccc(OCc3cc(=O)n4cccc(C)c4n3)cc2)cc1C	none (no result: D2 PAM-1, D2 antag, D2 ag-2)
CN(C)c1ccc(/C=N/N2CCN(c3ccccn3)CC2)cc1	D2 ag-1 45, D2 ag-2 inconclusive | D3 arrestin ag inactive | D2 ag-3 inactive
CCC(C)S(=O)(=O)c1oc(-c2cccs2)nc1S(=O)(=O)c1ccccc1 (centres undefined)	none (no result: D2 PAM-1, D2 antag, D2 ag-2)
CC(=NCCc1ccccc1)C1=C(O)CCC1=O	D2 ag-1 42 | D3 arrestin ag inactive | D2 ag-3 inactive
COc1cc(/C=N/Nc2cc(C)nc(NS(=O)(=O)c3ccccc3)n2)ccc1O	none | D3 arrestin ag inactive | D2 ag-3 inactive
COc1ccc(C(=O)N2CCN(CCCc3ccccc3)CC2)cc1OC	D2 ag-1 39.6 | D3 arrestin ag inconclusive | D2 ag-3 inactive
Cc1noc(C)c1C(=O)N1CCN(c2ccccc2O)CC1	none | D3 arrestin ag inactive | D2 ag-3 inactive
CN(C)c1ncc(CN2CCC(CO)(CCCc3ccccc3)CC2)s1	D2 ag-1 68, D2 antag 62 | D3 arrestin ag inactive | D2 ag-3 inconclusive
CCCCc1cc(=O)oc2cc(C)c3c(C)coc3c12	none (no result: D2 PAM-1, D2 antag, D2 ag-2)
CCc1ccc(CN2CCN(c3ncccn3)CC2)cc1	D2 PAM-1 inconclusive, D2 ag-1 76.6, D2 antag 94.8, D2 ag-2 75.0 | D3 arrestin ag inconclusive | D2 ag-3 0.562µM
CCOc1ccccc1-n1nnnc1SCC(=O)NC(=O)Cc1ccccc1	none | D3 arrestin ag inactive | D2 ag-3 inactive
CN(Cc1ccccc1)C(=O)c1[nH]cnc1C(=O)NCCCCCNC(=O)OC(C)(C)C	none | D3 arrestin ag inactive | D2 ag-3 inactive
O=C(COc1ccc(Cl)cc1)NNC(=O)c1cccnc1	none | D3 arrestin ag inactive | D2 ag-3 inactive
COc1ccc(/C(O)=C2/C(=O)C(=O)N(c3ccccn3)C2c2ccc(OC)c(OC)c2)cc1 (centres undefined)	none
O=C(C1CCN(S(=O)(=O)c2ccc(Cl)c(C(F)(F)F)c2)CC1)N1CCC1	none | D3 arrestin ag inactive | D2 ag-3 inactive
CCOc1cc(CN2CCN(c3ncccn3)CC2)ccc1OC	D2 ag-1 77.6, D2 antag 77.3, D2 ag-2 inconclusive | D3 arrestin ag inactive | D2 ag-3 inconclusive
COc1cc(OC)c2c(-c3ccccc3)cc(=O)oc2c1C(CC(=O)N1CCN(c2ccccc2)CC1)c1ccc2c(c1)OCO2 (centres undefined)	none (no result: D2 PAM-1, D2 ag-2)
CCCNc1nc(NCc2ccccc2OC)c2cnn(C)c2n1	none (no result: D2 PAM-1, D2 antag, D2 ag-2)
FC(F)Sc1ccc(NC(=S)N2CCN(c3ccccn3)CC2)cc1	D2 ag-1 31 | D3 arrestin ag inconclusive | D2 ag-3 inconclusive
COc1ccc(-c2nc3scc(CCNS(=O)(=O)c4cccs4)n3n2)cc1	none (no result: D2 PAM-1, D2 antag, D2 ag-2)
CC(C(=O)Nc1ccc([N+](=O)[O-])cc1)N1CCN(C/C=C/c2ccccc2)CC1 (centres undefined)	D2 ag-1 67.0, D2 antag 52.7 | D3 arrestin ag inconclusive | D2 ag-3 inconclusive
O=c1oc(-c2ccco2)nc2c1cnn2-c1ccccc1	none
Cc1ccc(S(=O)(=O)N(C)C)cc1NC(=O)COC(=O)CN1C(=O)c2ccccc2C1=O	none | D3 arrestin ag inactive | D2 ag-3 inactive
Cc1ccc2oc(-c3cccc(NC(=O)c4sc5c([N+](=O)[O-])cccc5c4Cl)c3)nc2c1	none (no result: D2 PAM-1, D2 antag, D2 ag-2)
O=C(NCC(c1ccco1)N1CCN(c2ccccc2F)CC1)C(=O)NC1CCCC1 (centres undefined)	none
CCCN(C(=O)Nc1cn(CC(C)C)c(=O)c2ccccc12)c1ccc(F)cc1	none (no result: D2 PAM-1, D2 antag, D2 ag-2)
Cc1sc2nc(C3CC3)nc(SCC(=O)N3CCCc4ccccc43)c2c1C	none (no result: D2 PAM-1, D2 ag-2)
CCOc1ccc(NC(=O)CSc2nccn2C2CCCC2)cc1	none (no result: D2 PAM-1, D2 antag, D2 ag-2)
CC(=O)OCC1=C[C@@H]2OC(=O)C3=CO[C@@H](O[C@@H]4O[C@H](CO)[C@@H](O)[C@H](O)[C@H]4O)[C@H]1[C@@H]32	none | D3 arrestin ag inactive | D2 ag-3 inactive
Fc1ccc(CN2CCN(c3ncccn3)CC2)cc1	D2 ag-1 79.4, D2 antag 83.7, D2 ag-2 46.7 | D3 arrestin ag inactive | D2 ag-3 inconclusive
CCc1nnc(SCc2nc(-c3ccc(OC)cc3)oc2C)c2cc3sccc3n12	none (no result: D2 PAM-1, D2 ag-1, D2 antag, D2 ag-2)
Cc1cc(NC(=O)c2ccc3c(c2)OCO3)ccc1NC(=O)c1ccco1	none
O=C(Nc1ncccn1)c1ccc([N+](=O)[O-])cc1	none (no result: D2 ag-1, D2 antag, D2 PAM-2)
O=C(COc1ccccc1)Nc1nnc(S(=O)(=O)N2CCCCCC2)s1	D2 ag-1 50! | D3 arrestin ag inactive | D2 ag-3 inactive
Cc1cccc(Nc2nc(N3CCOCC3)nc(N3CCOCC3)n2)c1	none
FC(F)(F)c1cc(-c2ccccc2)nc(NC2CCCC2)n1	D2 ag-1 58 | D3 arrestin ag inactive | D2 ag-3 inactive
Cc1nn(-c2ccccc2)c(C)c1/C=N/N1CCN(c2ccccn2)CC1	none | D3 arrestin ag inconclusive | D2 ag-3 inactive
COC(=O)NCC(c1cccnc1)N1CCOCC1 (centres undefined)	none
CCOc1ccccc1NC(=O)C(NS(=O)(=O)c1ccc2c(c1)CCC(=O)N2)c1ccccc1 (centres undefined)	none (no result: D2 PAM-1, D2 antag, D2 ag-2)
